Results as given in PubChem BioAssay (NCATS).
Results filed as inconclusive are left out. Entries that show only a call come without a potency. Activity calls are given as the source filed them. Calls come from the whole dose curve; as a rule, active = well fitted inhibition curve with a large enough effect; inconclusive = small, poorly fitted or top-dose-only effect; inactive = flat fitted curve, though single readings scatter. Peptide text beside a SMILES is read from it.

These compounds were tested on SC27B (assay: qHTS profiling for inhibitors of Plasmodium falciparum proliferation (AID 504749; note: nearly all actives have a fitted effect of over 60% in size)). Conditions: P. falciparum in erythrocytes, SYBR Green DNA, 72 h; series mostly up to 12.8 µM.
In short: (§1)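 Fluorescence of SYBR Green-bound parasite DNA, read at 485/535 nm, served as the growth measure. Infected erythrocytes were cultured with compound 72 h; artemisinin (0.29 uM) and DMSO wells defined the normalization range.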
Potency is the fitted concentration of half-maximal effect.

| SMILES | Potency |
| --- | --- |
| CC1(C)OC2CO[C@]3(COS(N)(=O)=O)OC(C)(C)OC3C2O1 (stereo not given in full) | inactive |
| CC(=O)OC1CCC2C3CCc4cc(O)ccc4C3CCC12C (stereo not given) | inactive |
| CN(C)CCCOC1C(C(O)CO)OC2OC(C)(C)O[C@@H]21 (stereo not given in full) | inactive |
| COc1cc(C2c3cc4c(cc3C(O[C@@H]3OC5COC(c6cccs6)OC5C(O)C3O)C3COC(=O)C23)OCO4)cc(OC)c1O (stereo not given in full) | 3160 nM (active) |

Each compound was assayed on TAB109 in the same assay as above. Conditions: P. falciparum in erythrocytes, SYBR Green DNA, 72 h; series mostly up to 12.8 µM.
In short: as §1

| SMILES | Potency |
| --- | --- |
| CCC(C)C(=O)OC1CCC=C2C=CC(C)C(CCC3CC(O)CC(=O)O3)[C@@H]21 (stereo not given in full) | inactive |
| C[C@]1(c2ccccc2)OC(C(=O)O)=CC1=O | inactive |
| OCC1OC([S-])[C@H](O)C(O)C1O.[Au+] (stereo not given in full) | inactive |
| COC(=O)N/N=C/C1=C[N+](=O)c2ccccc2[N+]1=O | inactive |
| CN1CC(=O)N=C1N | inactive |
| CNC1CC(N)[C@H](O)[C@@H](O[C@@H]2OC(CO)C3OC4(OC(C(N)CO)C(O)C(O)C4O)O[C@@H]3[C@H]2O)C1O (stereo not given in full) | inactive |
| COC1C=CO[C@@]2(C)Oc3c(C)c(O)c4c(O)c(c(C=NN5CCN(C)CC5)c(O)c4c3C2=O)NC(=O)/C(C)=C\C=CC(C)C(O)[C@@H](C)C(O)C(C)[C@H](OC(C)=O)C1C (stereo not given in full) | 2000 nM (active) |
| CC(=O)N[C@@H]1C(O)OC(CO)C(O)C1O (stereo not given in full) | inactive |
| CCC(CCC(C)C1CCC2C3CC=C4CC(O)CC[C@@]4(C)C3CC[C@@]12C)C(C)C (stereo not given in full) | inactive |
| O=C1OC(CO)C(O)C(O)C1O (stereo not given) | inactive |
| COc1ccc(CC(N)C(=O)NC2C(CO)OC(n3cnc4c(N(C)C)ncnc43)C2O)cc1 (stereo not given) | 891 nM (active) |
| CCCC(=O)O[C@]1(C(=O)CO)CCC2[C@@H]3CCC4=CC(=O)CC[C@]4(C)C3C(O)C[C@]21C (stereo not given in full) | inactive |
| COC(=O)C(Cc1ccccc1)NC(=O)C(N)CC(=O)O (stereo not drawn) (H-Asp-Phe-OMe; configuration not given here) | inactive |
| CC[C@@]12CCCN3CCc4c(n(c5ccccc45)[C@](O)(C(=O)OC)C1)C32 (stereo not given in full) | inactive |
| CC1(C)SC2C(N3C(=O)C(c4ccccc4)NC3(C)C)C(=O)N2C1C(=O)O (stereo not given) | inactive |
| CC1CCC(C(C)C)C(=O)C1 (stereo not given) | inactive |

| SMILES | Potency |
| --- | --- |
| CC(=O)N[C@H](CC(C)C)C(=O)O | inactive |
| CC(C)C1CCC(C(=O)NC(Cc2ccccc2)C(=O)O)CC1 (stereo not given) | inactive |
| COc1ccc2cc(C(C)CO)ccc2c1 (stereo not given) | inactive |
| COc1ccc2cc1Oc1ccc(cc1)CC1c3c(cc4c(c3Oc3cc5c(cc3OC)CCN(C)C5C2)OCO4)CCN1C (stereo not given) | 7080 nM (active) |
| CNC1C(OC2C(O[C@@H]3C(O)C(O)[C@@H](N=C(N)N)C(O)C3N=C(N)N)OC(C)[C@@]2(O)CO)OC(CO)C(O)C1O (stereo not given in full) | inactive |
| C[C@]12C=CC(=O)C=C1CCC1C2C(O)C[C@]2(C)C1CC[C@]2(O)C(=O)CO (stereo not given in full) | inactive |
| COc1ccc2c(c1)N(C[C@@H](C)CN(C)C)c1ccccc1S2 | inactive |
| CCOC(=O)C1=CC(OC(CC)CC)C(NC(C)=O)C(N)C1 (stereo not given) | inactive |
| CN(C)CCc1c[nH]c2ccc(CC3COC(=O)N3)cc12 (stereo not given) | inactive |
| NCC1CCC(N)C(O[C@@H]2C(O)[C@H](O[C@H]3OC(CO)C(O)C(N)C3O)[C@@H](N)C[C@H]2N)O1 (stereo not given in full) | inactive |
| OCC1O[C@H](OC2C(CO)O[C@@](O)(CO)C2O)C(O)C(O)C1O (stereo not given in full) | inactive |
| CC1(C)OC2CO[C@]3(COS(N)(=O)=O)OC(C)(C)OC3C2O1 (stereo not given in full) | inactive |
| CC(=O)OC1CCC2C3CCc4cc(O)ccc4C3CCC12C (stereo not given) | inactive |
| CN(C)CCCOC1C(C(O)CO)OC2OC(C)(C)O[C@@H]21 (stereo not given in full) | inactive |
| COc1cc(C2c3cc4c(cc3C(O[C@@H]3OC5COC(c6cccs6)OC5C(O)C3O)C3COC(=O)C23)OCO4)cc(OC)c1O (stereo not given in full) | 2240 nM (active) |
